This is an account of results in PubChem BioAssay AID743449 (Broad Institute, 2014).

“And” between values parts separate entries of the source, which are not always exact repeats. Equal entries are not always repeated. The whole screen tested about 9,900 compounds, of which about 90 (0.9%) were called active. Not shown: some 2% with an inconclusive outcome.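 How the source made its calls: active means mean normalized replicate activity at least 50 and at least half of replicates each reaching 50; inconclusive means only one of the two criteria met; inactive means neither criterion met.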 Many of the other results were omitted from the sample, so actives are more common in it than they were.

The assay can be described thus: reduction of CTGF mRNA in DLD1 cells – DLD1 colon cancer cells, RT-qPCR, single point, primary screen (AID 743449).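 Further: 0% = neutral control wells and 100% = dasatinib control wells; higher means stronger suppression of CTGF expression like dasatinib.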 The conditions noted are these: 24 h, at 12.5 µM, hits give high values. (In qPCR the cycle at which signal appears reflects the starting amount.)
Turning to `O=C(c1cnccn1)N1C[C@@H]2N[C@H](C1)C2c1ccc(/C=C/c2ccccc2)cc1` (some centres undefined), the inhibition (in general, the change of the read-out against control, counted positive when it falls) was -30.1% (inactive) and 19.5% (inactive). On to `CC(C)(C)S(=O)N1Cc2cc(C(=O)NCc3ccc(Oc4ccccc4)cc3)nc(-c3cccc(-c4cccc(F)c4)c3)c2[C@@H]1CCO` (some centres undefined), for which the inhibition is 9.98% (inactive). Next, `C[C@@H]1CN([C@@H](C)CO)C(=O)c2cc(NC(=O)Nc3ccccc3)ccc2O[C@@H](C)CCCCO[C@@H]1CN(C)C(=O)Nc1ccccc1`: 62.7% (active). As for `CO[C@H]1CN(C)C(=O)c2cc(NC(=O)Nc3ccccc3F)ccc2OC[C@@H](C)N(CCC(F)(F)F)C[C@@H]1C`, the inhibition is 8.27% (inactive). For `C[C@@H]1CCCCO[C@@H](CN(C)C(=O)Nc2ccccc2)[C@H](C)CN([C@@H](C)CO)C(=O)c2cc(NC(=O)Nc3ccccc3)ccc2O1` the value was 16.9% (inactive); for `CN1C(=O)c2cc(NC(=O)NCc3ccccc3)ccc2OC[C@@H]2O[C@@H](CC(=O)NCC3CCCCC3)CC[C@H]21`, -20.9% (inactive).

For the molecule `C[C@H]1CN([C@@H](C)CO)C(=O)c2ccccc2-c2ccccc2CO[C@@H]1CN(C)C(=O)[C@H](Cc1ccccc1)N(C)C`, the inhibition is -17.8% (inactive).

For the molecule `COc1ccccc1NC(=O)N1CCCCN2[C@@H](CO)[C@@H](c3ccc(-c4cccc(C#N)c4)cc3)[C@@H]2C1`, the inhibition was -18.2% (inactive). Next, `CCCC(=O)Nc1ccc2c(c1)C(=O)N(C)C[C@H](OC)[C@@H](C)CN(Cc1ccc(F)cc1)[C@H](C)CO2`: -14.1% (inactive). Next, `CO[C@@H]1CN(C)C(=O)c2ccc(NS(=O)(=O)c3ccc(C)cc3)cc2OC[C@H](C)N(C)C[C@@H]1C`: -16.4% (inactive). `C[C@@H]1CCCCO[C@H](CN(C)C(=O)Nc2ccccc2)[C@H](C)CN([C@@H](C)CO)C(=O)c2cc(NC(=O)Nc3ccccc3)ccc2O1`: the inhibition was 0.777% (inactive). With `CN1CCN(C(=O)C[C@@H]2CC[C@H]3[C@@H](COc4ccc(NC(=O)C5CCOCC5)cc4C(=O)N3C)O2)CC1`, the inhibition is 51.1% (active). For `CC(C)(C)[S@](=O)N1Cc2cc(C(=O)NCc3ccccn3)nc(-c3cccc(-c4ccccc4F)c3)c2[C@@H]1CCO` the value was 53% (active); for `C/C=C/c1ccc([C@H]2[C@@H](CO)N(C(=O)Nc3ccccc3F)[C@H]2C#N)cc1`, 23.1% (inactive); for `O=C(CN1CCOCC1)N[C@@H]1CC[C@@H](CCn2cc(C3CC3)nn2)O[C@H]1CO`, -8.58% (inactive). Next, `C[C@@H]1CN([C@@H](C)CO)C(=O)c2ccccc2-c2ccccc2CO[C@H]1CN(C)C(=O)Nc1cccc(C(F)(F)F)c1`: 64.7% (active); `O=C(Cc1cccnc1)N1[C@H](CNCC2CCC2)[C@H](c2ccccc2)[C@@H]1CO`: -21.2% (inactive). For `OC[C@@H]1[C@H](c2ccc(C#Cc3ccccc3F)cc2)[C@@H]2CN(CC3CCOCC3)CCCCN12` the value was -33.6% (inactive).

`O=C(CC1CC1)N1CC(=O)N2[C@H](C1)[C@H](c1ccc(C#Cc3cccc(F)c3)cc1)[C@@H]2CO`: the inhibition was 23.8% (inactive).

In the case of `C[C@@H]1CN([C@H](C)CO)C(=O)Cc2cc(NS(=O)(=O)c3cccs3)ccc2O[C@@H]1CN(C)CC1CCCCC1`, the inhibition was 1.75% (inactive). `NCC[C@H]1CC[C@@H](NC(=O)NC2CCCCC2)[C@H](CO)O1`: the inhibition is 53% (active). Next, `O=C(C[C@@H]1CC[C@@H](NC(=O)C2CCOCC2)[C@@H](CO)O1)NCC1CCCCC1`: -39.2% (inactive); `CCNC(=O)C[C@H]1CC[C@@H]2[C@H](COC[C@H](O)CN2C(=O)C2CCCC2)O1`: -1.66% (inactive). Next, `C[C@@H]1CCCCO[C@@H](CN(C)Cc2ccc(C(=O)O)cc2)[C@H](C)CN([C@H](C)CO)C(=O)c2cc(N(C)C)ccc2O1`: -3.21% (inactive); `O=C(C[C@@H]1CC[C@@H]2[C@H](COC[C@H](O)CN2C(=O)c2ccc(F)cc2)O1)N1CCCCC1`: 4.67% (inactive). For `C[C@@H]1CN([C@@H](C)CO)C(=O)c2cccc(NS(=O)(=O)c3ccc(F)cc3)c2O[C@@H]1CN(C)Cc1ccc(Cl)c(Cl)c1` the value was -11.4% (inactive); for `C[C@@H]1CN([C@@H](C)CO)C(=O)c2cccc(NC(=O)c3nc4ccccc4s3)c2O[C@@H]1CN(C)C(=O)Nc1ccc2c(c1)OCO2`, 13.9% (inactive); for `COc1ccccc1NC(=O)N1CCCCN2[C@H](CO)[C@H](c3ccc(-c4cccc(C#N)c4)cc3)[C@H]2C1`, 19.1% (inactive). With `COc1ccc2c3c([nH]c2c1)[C@H](CO)NCC31CCN(C(=O)Cc2cccnc2)CC1`, the inhibition was 51% (active). As to `CN1C(=O)c2cc(NC(=O)Cc3cccs3)ccc2OC[C@@H]2O[C@@H](CC(=O)NCCc3ccncc3)CC[C@H]21`, the inhibition is 60.1% (active). Turning to `CCCC#Cc1ccc2c(c1)O[C@@H](CN(C)Cc1ccccn1)[C@@H](C)CN([C@@H](C)CO)S2(=O)=O`, the inhibition was -16.9% (inactive). For `C[C@@H]1CN([C@H](C)CO)C(=O)CCCn2nncc2CO[C@@H]1CN(C)C(=O)c1cc(-c2ccccc2)on1` the value was 66% (active); for `CC(C)(C)S(=O)N1Cc2cc(C(=O)NCc3ccc4c(c3)OCO4)nc(-c3cccc(-c4cccc(F)c4)c3)c2[C@@H]1CCO` (some centres undefined), 55.2% (active).

Turning to `N#Cc1cccc(-c2ccc3c(c2)[C@@H]2[C@@H](CCN2S(=O)(=O)c2ccc(F)cc2)[C@@H](CO)N3)c1`, the inhibition was 22.5% (inactive). For `COCC(=O)N1[C@H](CO)[C@H](c2ccc(C#Cc3ccccc3F)cc2)[C@@H]1C#N` the value was 5.53% (inactive). Regarding `C[C@H](CO)N1C[C@H](C)[C@@H](CN(C)C(=O)Nc2ccc3c(c2)OCO3)Oc2c(NC(=O)c3nc4ccccc4s3)cccc2C1=O`, the inhibition was 46.6% (inactive). As to `COc1ccccc1NC(=O)N1CCCCN2[C@H](C1)[C@@H](c1ccc(-c3cccc(C#N)c3)cc1)[C@@H]2CO`, the inhibition is -9.55% (inactive). Next, `C[C@H]1CC=CC[C@H](c2ccc(F)cc2)NC(=O)[C@H](Cc2ccccc2)N(C)C(=O)c2ccccc2O1` (mixture of isomers): -3.91% (inactive); `O=C(Nc1ccccc1)[C@H]1[C@H](CO)[C@H]2Cn3c(cccc3=O)[C@@H]1N2C(=O)c1ccc(F)cc1`: 11.4% (inactive); `COc1ccc2c3c(n(C)c2c1)[C@H](CO)N(Cc1ccncc1)CC31CN(C(=O)Nc2cccc(F)c2)C1`: 46.1% (inactive). Next, `CC(=O)N1CC2(C1)[C@H](c1ccccc1)[C@H](CO)N2C(=O)c1cnccn1`: -10.2% (inactive); `CO[C@@H]1CC[C@@H]2CCOc3ccc(C#N)cc3C(=O)N(C)[C@H](C)C(=O)N(C)C[C@H]1O2`: -48.9% (inactive).

Turning to `Cc1ccc(S(=O)(=O)Nc2ccc3c(c2)C(=O)N([C@H](C)CO)C[C@H](C)[C@@H](CN(C)S(=O)(=O)c2cccs2)OCCCC[C@H](C)O3)cc1`, the inhibition is -31% (inactive).

Turning to `C[C@H]1CN([C@@H](C)CO)C(=O)c2ccccc2-c2ccccc2CO[C@H]1CN(C)Cc1ccccc1C(F)(F)F`, the inhibition was 12.5% (inactive). For the molecule `C[C@@H]1CN([C@@H](C)CO)C(=O)CCCn2nncc2CO[C@H]1CN(C)C(=O)c1cc(-c2ccccc2)on1`, the inhibition was -32.7% (inactive). `C[C@@H](NC(=O)C[C@@H]1CC[C@H]2[C@@H](COc3ccc(NC(=O)C4CCOCC4)cc3C(=O)N2C)O1)c1ccccc1`: the inhibition is -5.56% (inactive). For `C[C@@H]1CN([C@H](C)CO)C(=O)CCCn2nncc2CO[C@H]1CN(C)C(=O)c1cc(-c2ccccc2)on1`, the inhibition is -10.9% (inactive).

In the case of `C[C@@H]1CC=CC[C@@H](c2cccc(Cl)c2)NC(=O)[C@H](Cc2ccccc2)N(C)C(=O)c2ccccc2O1` (mixture of isomers), the inhibition is 50.4% (active). For `COc1ccc(S(=O)(=O)N(C)C[C@H]2Oc3ccc(NC(=O)Nc4ccc(C(F)(F)F)cc4)cc3C(=O)N([C@@H](C)CO)C[C@@H]2C)cc1`, the inhibition is -95.1% (inactive). For `CS(=O)(=O)N1CC(=O)N2[C@H](C1)[C@@H](c1ccc(C#Cc3ccc(F)cc3)cc1)[C@@H]2CO` the value was 63.2% (active); for `Cc1ccccc1-c1ccc([C@@H]2[C@H](CO)N3CCCCN(S(=O)(=O)Cc4ccccc4)C[C@@H]23)cc1`, 26% (inactive); for `O=C(C[C@@H]1C=C[C@@H](NC(=O)c2ccncc2)[C@H](CO)O1)NCC1CC1`, 15.8% (inactive). Next, `C[C@H]1CN([C@@H](C)CO)C(=O)c2cccc(NC(=O)c3nc4ccccc4s3)c2O[C@@H]1CN(C)C(=O)Nc1ccc2c(c1)OCO2`: 78.9% (active). Next, `COc1ccc2c3c(n(C)c2c1)[C@@H](CO)N(Cc1ccncc1)CC31CN(C(=O)C2CCCCC2)C1`: 2.18% (inactive).

In the case of `COc1cccc(-c2ccc([C@H]3[C@H](C#N)N(C(=O)Cc4ccncc4)[C@H]3CO)cc2)c1`, the inhibition was -33.7% (inactive). For `Cc1ccc(S(=O)(=O)Nc2ccc3c(c2)C(=O)N([C@@H](C)CO)C[C@@H](C)[C@H](CN(C)S(=O)(=O)c2cccs2)OCCCC[C@H](C)O3)cc1` the value was -3.15% (inactive); for `COc1ccccc1-c1ccc2c(c1)[C@@H]1[C@@H](CCN1S(=O)(=O)c1ccc(C)cc1)[C@H](CO)N2`, 37.4% (inactive). For `O=C(CN1CCOCC1)N1CC(=O)N2[C@H](CO)[C@H](c3ccc(-c4cccc(F)c4)cc3)[C@@H]2C1`, the inhibition was -2.97% (inactive). Next, `CCc1nc(N2[C@@H](C#N)[C@@H](c3ccccc3-c3ccc(F)cc3)[C@@H]2CO)sc1C`: 10.1% (inactive); `Cc1noc(C)c1S(=O)(=O)N(C)C[C@H]1OCc2ccccc2-c2ccccc2C(=O)N([C@H](C)CO)C[C@H]1C`: -25.8% (inactive); `O=C(c1cccc(F)c1)N1CCCCN2[C@H](C1)[C@@H](c1ccc(C#CC3(O)CCCC3)cc1)[C@@H]2CO`: 30.5% (inactive). Next, `CN1C(=O)c2cc(NC(=O)Nc3ccccc3Cl)ccc2OC[C@@H]2O[C@@H](CC(=O)O)CC[C@H]21`: -2.71% (inactive); `COc1cccc(NC(=O)N[C@H]2CC[C@@H](CC(=O)N3CCN(C)CC3)O[C@@H]2CO)c1`: -6.95% (inactive). Next, `C[C@@H]1CN([C@@H](C)CO)C(=O)c2ccccc2-c2ccccc2CO[C@H]1CN(C)S(=O)(=O)c1cn(C)cn1`: -9.13% (inactive).
